# “And” between values parts separate entries of the source, which are not always exact repeats. Equal values may be shown once. This is part of a sample that, as a whole, favours compounds with a hit. Of some 79,000 tested, about 15% had one in any assay. Some structures have more than one record in an assay (separate samples or runs), and their calls can disagree. The source made the active and inactive calls. Rule as the data show it: active = growth inhibition above about 70%; inactive = the rest.
# Experiment: NCI Yeast Anticancer Drug Screen. Data for the mlh1 rad18 strain (AID 175)
# Conditions: S. cerevisiae mlh1 rad18 strain growth inhibition, stronger effect = higher value
# Procedure: Growth inhibition of yeast strains with defined genetic alterations is measured as a screen for potential anti-cancer activity. Selected strains with alterations in DNA damage repair or cell cycle control were exposed to compounds and growth inhibition was measured relative to vehicle treated controls. The strain used in this assay is mlh1 rad18
# [1] = at 5.0 µM (retest, dose inferred, filed as 0.5)
# [2] = at 50.0 µM (retest, dose inferred, filed as 5.0)
SMILES,growth inhibition [1],growth inhibition [2],growth inhibition (at 50.0 µM)
CCCCCCSc1ncnc2[nH]ncc12,-1% (inactive),4% (inactive),80.8% (active)
COc1cccc2c1C(=O)c1c(O)c3c(c(O)c1C2=O)CC(O)(C(O)CO)CC3OC1CC(N2CCOCC2)C(O)C(C)O1 (configuration not stated),99% (active),98% (active),91.1% (active)
O=C(C[n+]1ccc2ccccc2c1)c1ccc2ccccc2c1,68% (inactive),100% (active),-11.2% (inactive) and 69.5% (inactive)
CCOC1(c2cccc([N+](=O)[O-])c2)c2ccccc2Oc2ccccc21,57% (inactive),79% (active),62% (inactive)
CCC(C)(C)c1ccc(Oc2cccc(C(=O)O)c2)cc1,10% (inactive),36% (inactive),86.7% (active)
CC(=O)OC1CC2C(C)(C)C(=O)C=C[C@]2(C)C2CCC3(C)C(=CCC3[C@H](CO)C[C@H](O)C(=O)C(C)(C)O)[C@]12C (some centres not stated),-6% (inactive),39% (inactive),26.1% (inactive)
COC1=C(OC)C(=O)C(Sc2ccc3ccccc3c2)=CC1=O,47% (inactive),96% (active),89.6% (active)
CN(C)CCOC1(Cc2ccc(Cl)cc2Cl)CCC(C(C)(C)C)CC1 (configuration not stated),96% (active) and 68% (inactive),100% (active) and 99% (active),99.5% (active) and 99.4% (active)
O=[N+]([O-])c1cc(F)c(F)cc1Sc1cc(F)c(F)cc1[N+](=O)[O-],82% (active),97% (active),98.6% (active)
O=C(/C=C\c1cccc(C(F)(F)F)c1)c1ccccc1,16% (inactive),78% (active),25.9% (inactive)
CCc1ccc2c(c1)N(CC(C)CN(C)C)c1ccccc1S2 (configuration not stated),-9% (inactive),63% (inactive),83.5% (active)
COc1ccc(C(=O)Oc2ccccc2Br)cc1,5% (inactive),90% (active),7.85% (inactive)
CCOC(=O)C1N=[N+](c2ccccc2)C(=O)/C1=C\n1c(=S)[nH]c2ccc([N+](=O)[O-])cc21 (configuration not stated),24% (inactive),94% (active),5.05% (inactive)
CCN(CC)CCN(C)CCc1ccc(Br)cc1,-29% (inactive),25% (inactive),68.3% (inactive)

# From PubChem BioAssay (NCI)
